Inconclusive results are not listed. Active and inactive are the calls of the source. The call rests on the fitted dose curve; in most records, active means well fitted cell-killing curve with a large enough effect; inconclusive means small, poorly fitted or top-dose-only effect, or effect the other way; inactive means no such curve, though single readings can be large or run the other way.
assay: Quantitative High-Throughput drug screen in 47 multiple myeloma cell lines against the NCATS MIPE library collection: OCIMY7_PLB cell viability assay (AID 1918987); conditions: OCI-MY7 myeloma viability, CellTiter-Glo ATP, 48 h; viability (% of DMSO): at 45.8 µM (top of the series); further: nearly all actives have a fitted effect of over 65% in size
Description: PI: Beverly A. Mock Ph.D.
Laboratory of Cancer Biology and Genetics,
Center for Cancer Research, National Cancer Institute,
National Institute of Health, Bethesda, Maryland
Drug resistance and disease progression are common in multiple myeloma (MM) patients, underscoring the need for new therapeutic combinations. […] We hypothesized that effective combinations would reduce MYC expression and enhance p16 activity. […] These preclinical data identify potentially useful drug combinations for evaluation in drug-resistant MM and reveal potential mechanisms of combined drug sensitivity.
Described herein is the primary MIPE qHTS used to cherrypick compounds. Validated compounds were then further tested for potential synergistic activiy.
[1] Peat TJ, Gaikwad SM, Dubois W, Gyabaah-Kessie N, Zhang S, Gorjifard S, Phyo Z, Andres M, Hughitt VK, Simpson RM, Miller MA, Girvin AT, Taylor A, Williams D, D'Antonio N, Zhang Y, Rajagopalan A, Flietner E, Wilson K, Zhang X, Shinn P, Klumpp-Thomas C, McKnight C, Itkin Z, Chen L, Kazandijian D, Zhang J, Michalowski AM, Simmons JK, Keats J, Thomas CJ, Mock BA. Drug combinations identified by high-throughput screening promote cell cycle transition and upregulate Smad pathways in myeloma. Cancer Lett. 2023 Aug 1;568:216284. doi: 10.1016/j.canlet.2023.216284. Epub 2023 Jun 24. PMID: 37356470; PMCID: PMC10408729.
SEQUENCE No. (e.g., 1, 2, 3, etc.); […] (e.g., Cells, Incubation, Reagent, etc.); VALUE and DESCRIPTION.
1; Cells; 5 uL; white, solid bottom 1536-well Greiner assay plate.
2; Compounds; 23 nL; Kalypsis pin tool (Wako USA) equipped with a 1536-well pin head to transfer to the assay plates.
3; Incubation; 48 hours; 37C incubation.
4; Reagent;5uL; CellTiter Glo (Promega).
5; Detector; 425V; Luminescence; Viewlux PerkinElmer.
NOTES (numbers refer to Sequence numbers above)
1. The cell-based screening methods employed in this study were like those previously published. Briefly, the corresponding myeloma cell lines were screened in 1,536-well plates with 500 cells, 5-uL per well for inhibition of cell viability (assessed by measuring ATP levels with CellTiterGlo).
2. NCATS MIPE 4.0 library of approved and investigational drugs were added using the Kalypsis pin tool. Wells treated with DMSO only for 100% viability and media only for 0% viability were used as controls.
3. The assay plates were covered and incubated for 48 hours in a 37C, 5% CO2 incubator with controlled humidity.
4. After 48 hours, CellTilter-GloTM luminescent substrate mix (Promega) reagent was added to the assay plate and plates we incubated for 5 min at room temperature.
5. Signal was measured as median relative luminescence units on a ViewLux (PerkinElmer) multiplate reader.
[1] Heske CM, Davis MI, Baumgart JT, Wilson K, Gormally MV, Chen L, Zhang X, Ceribelli M, Duveau DY, Guha R, Ferrer M, Arnaldez FI, Ji J, Tran HL, Zhang Y, Mendoza A, Helman LJ, Thomas CJ. Matrix Screen Identifies Synergistic Combination of PARP Inhibitors and Nicotinamide Phosphoribosyltransferase (NAMPT) Inhibitors in Ewing Sarcoma. Clin Cancer Res. 2017 Dec 1;23(23):7301-7311. doi: 10.1158/1078-0432.CCR-17-1121. Epub 2017 Sep 12. PMID: 28899971; PMCID: PMC6636827.
Potency means the concentration at half of the fitted maximal effect.

SMILES | Potency
CC(=NNC(=S)N1CCC1)c1ccccn1 | inactive
CO[C@H]1C=CC=C(C)C(=O)NC2=CC(=O)C(NCCN(C)C)=C(C[C@@H](C)C[C@H](OC)[C@@H](O)[C@@H](C)C=C(C)[C@@H]1OC(N)=O)C2=O | 0.0662 µM (active)
COc1ccc(-c2coc3cc(O)cc(O)c3c2=O)cc1 | inactive
CCCCCCCCCCCC1=C(O)C(=O)C=C(O)C1=O | 10.5 µM (active)
CN[C@@H](C)C(=O)N[C@H]1CN(C(=O)CC(C)C)CC[C@H]2CC[C@@H](C(=O)NC(c3ccccc3)c3ccccc3)N2C1=O | 10.5 µM (active)
O=C(O)c1ccccc1C(=O)Nc1ccc(-c2ccccc2)cc1 | inactive
NS(=O)(=O)c1cccc2c1C(=O)c1cccc(O)c1C2=O | 0.118 µM (active)
COc1ncc(-c2ccc3nccc(-c4ccnnc4)c3c2)cc1NS(=O)(=O)c1ccc(F)cc1F | 0.166 µM (active)
CC(C)OC(=O)C(C)(C)Oc1ccc(C(=O)c2ccc(Cl)cc2)cc1 | inactive
COc1ccc(Cc2nccc3cc(OC)c(OC)cc23)cc1OC | 18.7 µM (active)
CO[C@H]1C[C@@H]2CC[C@@H](C)[C@@](O)(O2)C(=O)C(=O)N2CCCC[C@@H]2C(=O)O[C@H]([C@@H](C)C[C@@H]2CC[C@H](O)[C@H](OC)C2)CC(=O)[C@H](C)C=C(C)[C@@H](O)[C@@H](OC)C(=O)[C@H](C)C[C@H](C)C=CC=CC=C1C | 14.8 µM (active)
NC(CO)(CO)CCc1ccc(Sc2cccc(OCc3ccccc3)c2)cc1Cl | 11.8 µM (active)
Cc1ccc(/C=N/NC(=O)c2ccccc2Oc2ccccc2)o1 | 16.6 µM (active)
COc1cc2ncnc(Nc3ccc(F)c(Cl)c3)c2cc1OCCCN1CCOCC1 | 1.08 µM (active)
NS(=O)(=O)c1ccc(NC2=CC(=O)c3ccccc3C2=O)cc1 | 2.09 µM (active)
CC(C)C(=O)Nc1ncc(-c2cc(C(F)F)nn2-c2c(Cl)cccc2Cl)s1 | 16.6 µM (active)
CC(=O)O[C@]1(C(C)=O)CC[C@@H]2[C@@H]3C[C@H](C)C4=CC(=O)CC[C@]4(C)[C@H]3CC[C@@]21C | 23.5 µM (active)
c1cc(-c2sc(-c3ccncc3)c(-c3ccncc3)c2-c2ccncc2)ccn1 | 5.26 µM (active)
Cc1nc(N)sc1-c1ccnc(Nc2ccc(N3CCOCC3)cc2)n1 | 1.05 µM (active)
COc1cc2nc(-c3ccc(N4CCN(C)CC4)cc3)nc(NCCN3CCOCC3)c2cc1OC | 14.8 µM (active)

SMILES | Potency
CN(C)C1CCN(C(=O)c2ccc(NC(=O)Nc3nc(N4CCOCC4)nc(N4CCOCC4)n3)cc2)CC1 | 5.26 µM (active)
O=C(O)C=Cc1ccc(O)c(O)c1 | 16.6 µM (active)
COc1ccc(-c2cc(=O)c3c(O)cc(O)cc3o2)cc1O | 3.72 µM (active)
COc1cc(N2CCC(N3CCN(C)CC3)CC2)ccc1Nc1ncc(Cl)c(Nc2ccccc2S(=O)(=O)C(C)C)n1 | 0.264 µM (active)
Cc1[nH]c(C=C2C(=O)Nc3ccc(S(=O)(=O)Cc4c(Cl)cccc4Cl)cc32)c(C)c1C(=O)N1CCC[C@H]1CN1CCCC1 | 10.5 µM (active)
CNC(=O)c1ccccc1Sc1ccc2c(C=Cc3ccccn3)n[nH]c2c1 | 2.64 µM (active)
O=C(CCCCCCC(=O)Nc1ccccc1)NO | 2.35 µM (active)
O=C1c2ccccc2-[n+]2ccc3c([nH]c4ccccc43)c21 | 0.264 µM (active)
CO[C@H]1C[C@@H]2CC[C@@H](C)[C@@](O)(O2)C(=O)C(=O)N2CCCC[C@@H]2C(=O)O[C@H]([C@H](C)C[C@@H]2CC[C@H](OP(C)(C)=O)[C@H](OC)C2)CC(=O)[C@H](C)C=C(C)[C@@H](O)[C@@H](OC)C(=O)[C@H](C)C[C@H](C)C=CC=CC=C1C | 14.8 µM (active)
O=C1C(Cl)=C(NCCN2CCOCC2)C(=O)c2ncccc21 | 3.32 µM (active)
CC(C)(C)Cn1c(N)nc2ccc(-c3[nH]c(C(C)(C)C)nc3-c3ccc(F)cc3)nc21 | 18.7 µM (active)
Nc1ncnc2ccccc12 | 14.8 µM (active)
CCS(=O)(=O)N1CC(CC#N)(n2cc(-c3ncnc4[nH]ccc34)cn2)C1 | 8.33 µM (active)
NC(=O)c1cccc(-c2cc(Nc3ccc(OC(F)(F)F)cc3)ncn2)c1 | 13.2 µM (active)
CC1(C)S[C@H]2[C@H](NC(=O)[C@@H](N)c3ccc(O)cc3)C(=O)N2[C@@H]1C(=O)O | 3.72 µM (active)
COc1cccc(-c2cc(=O)c3ccccc3o2)c1N | 2.96 µM (active)
CCNc1cc(NC2CCC(O)CC2)nc(Nc2ccc3c(ccn3Cc3ccccc3)c2)n1 (stereo not given) | 16.6 µM (active)
CC(C)(C)NC(=O)Nc1cccc(Nc2ncc(F)c(NC(C)(C)CO)n2)c1 | 2.35 µM (active)
O=C(Nc1cc(Cl)cc2c1[nH]c1cnccc12)c1cccnc1 | 14.8 µM (active)
COc1ccc2c3c1OC1C[C@@H](O)C=C[C@@]31CCN(C)C2 (stereo not given in full) | 4.18 µM (active)

Reference: PubChem BioAssay (NCATS)
